# Data from PubChem BioAssay (NCI).
# About 83,000 compounds went through this panel and 20% of them were active in at least one assay; those are over-represented in the sample as a whole.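 The test compound was applied at a single concentration to cells in 96-well plates for 48 hours, and percent growth was recorded.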 Values without a mark were called inactive. Calls of active or inactive are those of the source. The calls were made as follows: active = growth percent below 10; inactive = the rest.
# Tested on: MDA-MB-468 breast
# Assay: NCI-60 one-dose screen, 48 h (100 = growth as untreated, 0 = no growth, -100 = all killed)
# Conditions: 10 µM unless noted
row,SMILES,growth
1,COC(=O)c1ccc2[nH]c(O)c(C(=Nc3ccc(N(C)C(=O)CN4CCN(C)CC4)cc3)c3ccc(N)cc3)c2c1,62%
2,CCN1CCN(C(=S)SCC(=O)Nc2nc3ccc(OC)cc3s2)CC1,97.7%
3,O=C(Nc1ccccc1)Nc1ncnc2c1ncn2-c1ccc(Cl)cc1,92.2%
4,c1ccc2c(-c3c4ccsc4cc4[nH]c5ccccc5c34)c[nH]c2c1,15.7%
5,CC(C)C(NC(=O)C1(NC(=O)OCc2ccccc2)CCCC1)C(=O)O (stereo not given),112%
6,Nc1[nH]n2cc(-c3ccccc3)nc2c1N=Nc1ccc(S(N)(=O)=O)cc1,32.6%
7,O=C1CCC(=O)N1C1CCCCC1,97%
8,O=C(Nc1ccc(F)cc1)c1ccccc1,98.3%
9,O=C1CCC(=O)N1Cc1ccccc1,88.2%
10,CCOC(=O)c1[nH]c2cc(Cl)ccc2c1[C@@H](C(=O)NC(C)(C)C)N(CC)C(=O)CCCCC#Cc1cccc2c1CN(C1CCC(=O)NC1=O)C2=O (stereo not given in full),-14.3% (active)
11,COc1ccc(Cn2cc3c(c2-c2cc(OC)c(OC)c(OC)c2)CCc2c(CO)noc2-3)cc1,-17.8% (active)
12,Cc1nc(N)nc(N[C@@H](C)c2nc3cccc(NCc4ccc(C(=O)NO)cc4)c3c(=O)n2-c2ccccc2)n1,-5.1% (active)
13,C=C(C)C1CCC2(C(=O)O)CCC3(C)C(CCC4C5(C)CCC(OC(=O)NCc6ccccc6)C(C)(C)C5CCC43C)C12 (stereo not given),35.3%
14,COc1cc(-c2nc(C(=O)NCC(=O)O)nn2-c2ccc(Cl)cc2)cc(OC)c1OC,113%
15,C[C@]12CC[C@@H]3c4ccc(O)cc4CC[C@H]3[C@@H]1CC[C@@H]2NS(=O)(=O)c1ccc(C(F)(F)F)cc1,53%
16,COc1ccc(-c2cn[nH]c2-c2cc(OC)c3c(c2)OCO3)cc1,36.1%
17,O=c1[nH]c(Sc2sc3ccc(Cl)cc3c2CBr)nc(=S)[nH]1,19.1%
18,CCOC(=O)c1cc(C(=O)c2cc(OC)cc(OC)c2)n2ccccc12,30.2%
19,CC[C@]12C=CCN3CC[C@@]4(c5cc(NC(=O)CCC(=O)OCc6cn(Cc7ccc(F)cc7)nn6)c(OC)cc5N(C)[C@H]4[C@@](O)(C(=O)OC)[C@@H]1OC(C)=O)[C@@H]32,104%
20,Nc1ccc(SSc2ccc(N)cc2)cc1,101%

row,SMILES,growth
1,CCOC(=O)c1c[nH][nH]c1=O,93.8%
2,C=C1C(=O)O[C@H]2[C@H]1CC/C(COC(=O)NCc1c[nH]c3ccc(OC)cc13)=C\CC[C@@]1(C)O[C@@H]21,-27.8% (active)
3,COc1ccc2[nH]cc(-c3nc(-c4c[nH]c5ccncc45)cs3)c2c1,-33.9% (active)
4,CC(=O)N(C)c1ccc([N+](=O)[O-])cc1,101%
5,COc1ccc([C@@H]2[C@@H](O)C(=O)N2c2cc(OC)c(OC)c(OC)c2)cc1F,-3.08% (active)
6,CC1OC(n2c3ccccc3c3c4c(c5c6ccccc6[nH]c5c32)C(=O)N(CCN2CCOCC2)C4=O)CC(O)C1O (stereo not given),-10.8% (active)
7,Cn1cc(-c2ncnc3ccc(-c4cnc(Cl)c(NS(C)(=O)=O)c4)cc23)c2ccccc21,-1.16% (active)
8,N#C/C(=C\c1ccccn1)c1nc2cc(Cl)ccc2s1,55.5%
9,CCOC(=O)c1cc(C(=O)OCC)c(C)nc1C,109%
10,N#CC1=C(N2CCOCC2)NC2c3ccccc3Sc3ccccc3N2C1=N (stereo not given),99.9%
11,Cc1ccc(-c2nc3nc(-c4ccccc4)nc(N4CCNCC4)c3o2)cc1,-87.2% (active)
12,CCN(CC)c1cc2oc3cc(N)cc(=N)c-3nc2cc1C,38.3%
13,Cc1ccc(-c2nn(-c3ccccc3)cc2C=C2C(=O)ON=C2C(C)C)cc1,94%
14,O=C1CCCc2nc(Nc3ccc(S(=O)(=O)Nc4ccc([N+](=O)[O-])cc4)cc3)ncc21,99.8%
15,COc1ccccc1C(=O)/C=C/c1cc2cccc(OC)c2[nH]c1=O,-43.9% (active)
16,CCNCCCn1c2c(c3cc(OC)c(OC)cc3c1=O)C(=O)c1cc(OC)cnc1-2,5.95% (active)
17,COc1ccc(NC2=C(I)C(=O)c3ncccc3C2=O)cc1,-58% (active)
18,O=C1[C@H]2Cc3c([nH]c4ccccc34)[C@@H](c3ccc(Cl)cc3)N2C(=O)CN1C1CCN(Cc2ccccc2)CC1,27.3%
19,Cc1ccc(C(=O)c2ccc(CC(=O)N/N=C/c3cccc(O)c3O)n2C)cc1,54.9%
20,CS(=O)(=O)c1nccc(-c2c(-c3ccc(F)c(OCCc4ccccc4)c3)nc3sccn23)n1,-83.4% (active)
